AddAB inh: growth inhibition of E. coli expressing H. pylori AddAB, primary screen, AddAB inhibitor project, absorbance; inhibition, % at 11.9 µM; 0.29% of 330,000 active; AID 435030, 2010; in the data active means inhibition above about 12%;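 further: 0% = vehicle wells of infected cells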
Tat export inh: E. coli Tat export inhibitors, primary screen, MC4100, TorA-mCherry reporter, fluorescence, single point | inhibition, % at 10 µM | 0.036% of 340,000 active;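 active means mean replicate inhibition at least 50% and at least half of replicates individually reaching 50%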;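 further: exported cargo escapes ClpAP degradation while cytoplasmic cargo is degraded and loses fluorescence; 0% = median of neutral control wells and 100% = median of NaSCN control wells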
E coli growth-1: E. coli V3065 growth inhibition, primary screen, counter-screen for AddAB inhibitor project, absorbance, OD600; 0.27% of 330,000 active; inhibition, % at 11.9 µM; 18 h;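 active means inhibition above the campaign's mean inhibition across all tested compounds plus 3 SD, cut at about 9.9% in these data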;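 further: uninfected addAB+ strain grown without phage in ampicillin broth; 0% = DMSO wells and 100% = ciprofloxacin 0.95 µg/ml wells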
phage Ecoli inh: growth loss of phage-infected E. coli, primary screen, RecBCD inhibitor project, absorbance, with phage, HTS; inhibition, % at 11.9 µM; 0.26% of 360,000 active; AID 651602, 2012; in the data active means inhibition above about 11%
E coli growth-2: E. coli growth inhibition, primary screen, OD600; OD600 absorbance (concentration not given with the values); 0.21% of 330,000 active; AID 1053175, 2014; Escherichia coli growth, 23 h; stronger effect = lower value;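 active means OD600 absorbance below the run mean of sample wells minus 3.6 SD, in any replicate, cut at about 0.56 in these data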
AddAB conf: growth loss of phage-infected E. coli expressing H. pylori AddAB, confirmation, AddAB inhibitor project, absorbance, E. coli V3065, T4 phage, triplicate; shares compounds with AddAB inh; OD; T4 phage with gene 2 nonsense mutations; inhibition, % at 11.9 µM; 64% of 880 active; AID 488942, 2010;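 active means mean inhibition above a set limit taken from the earlier primary screen, cut at about 13% in these data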;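 further: higher means less bacterial growth since AddAB block lets phage replicate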
RecBCD counter: growth loss of RecBCD+ E. coli with mutant T4 phage, counter-screen for AddAB inhibitor project, absorbance, V66 E. coli; shares compounds with AddAB inh; OD growth; inhibition, % at 11.9 µM; 73% of 880 active;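 active means mean inhibition above the mean of solvent-only control wells plus 3 SD, cut at about 4% in these data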;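 further: optical density read after an 18 h incubation at 37 °C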
Bact viability: bacterial viability inhibition counter-screen, confirmation, counter-screen for AddAB inhibitor project, absorbance; shares compounds with AddAB inh; absorbance (AddAB counterscreen); inhibition, % at 11.9 µM; 35% of 880 active; AID 488956, 2010; in the data active means inhibition above about 25%
RecBCD conf: growth loss of phage-infected RecBCD+ E. coli, confirmation, RecBCD inhibitor project, absorbance, E. coli V66, T4 gene 2 phage; E. coli V66 + T4 2- phage, growth OD; inhibition, % at 11.9 µM; shares compounds with phage Ecoli inh; 45% of 890 active;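 active means mean inhibition over triplicates exceeding the hit threshold derived in the original primary screen, cut at about 11% in these data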
Ecoli viability: E. coli viability inhibition, counter-screen for RecBCD inhibitor project, absorbance, high throughput | shares compounds with phage Ecoli inh | absorbance (OD) growth | inhibition, % at 11.9 µM | 29% of 890 active | AID 651983, 2013; in the data active means inhibition above about 20%;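 further: E. coli strain V66 grown with compound alone and no phage infection; 0% = bacteria with DMSO vehicle only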
AddAB counter: growth loss of phage-infected AddAB-carrying E. coli, confirmation, counter-screen for RecBCD inhibitor project, absorbance, E. coli V3065, T4 phage | shares compounds with phage Ecoli inh | E. coli expressing H. pylori AddAB + T4 phage, OD growth; gene 2 mutant T4, recBCD-deleted host | inhibition, % at 11.9 µM | 45% of 890 active | AID 651984, 2013;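 active means mean inhibition above the solvent-only control wells' mean plus 3 SD, cut at about 22% in these data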;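 further: higher means less bacterial growth from phage killing when AddAB is blocked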
An asterisk follows results filed as active; i = inactive; · = no result given. Most compounds without a hit are left out; they make up all but 0.5% or so of the library.

SMILES	AddAB inh	Tat export inh	E coli growth-1	phage Ecoli inh	E coli growth-2	others
CCC(C)NC(=O)CCC(=O)OC1O[C@H]2OC3(C)CC[C@H]4[C@H](C)CCC(C1C)C24OO3 (some centres undefined)	·	6.4	·	9.3	0.499*
CCCNC(=O)N1C2CCC1C(C(=O)OC)=C(c1ccc(F)cc1OCc1ccccc1)C2 (centres undefined)	·	·	·	·	0.689
CC1CCCN(c2ccc(C(=O)N3CCC4(CC3)OCCO4)cc2[N+](=O)[O-])C1 (centres undefined)	0.7	11.9	-2.5	-0.6	·
COC(=O)C1=C(c2cccc(OC)c2OC)CC2CCC1N2C(=O)N1CCC(O)CC1 (centres undefined)	·	·	·	·	0.69
CN(C)[C@@H]1C(=O)C(C(N)=O)=C(O)[C@@]2(O)C(=O)C3=C(O)c4c(O)cccc4[C@@](C)(O)C3C[C@@H]12 (some centres undefined)	94.3*	147.1*	100.0*	101.5*	·	AddAB conf=101.2*;RecBCD counter=101.0*;Bact viability=101.5*;RecBCD conf=100.9*;Ecoli viability=102.1*;AddAB counter=101.2*
CN1C2CCC1CC(OC1c3ccccc3CCc3ccccc31)C2 (centres undefined)	·	·	·	·	0.618
Cc1cc(O)c2c(c1)C(=O)C13C(=C2O)C(=O)[C@H]2[C@@H](O)[C@@H]1[C@H]1[C@H](O)[C@@H]3C(=O)C3=C(O)c4c(O)cc(C)cc4C(=O)C312 (some centres undefined)	60.1*	129.7*	76.4*	·	0.067*	AddAB conf=36.1*;RecBCD counter=31.8*;Bact viability=42.6*
O=C(c1ccc(N2CCCCC2)c([N+](=O)[O-])c1)N1CCC2(CC1)OCCO2	4.6	4.2	-0.2	2.4	0.524*
Cc1ccc(-c2nc(N3CCOCC3)s[n+]2-c2ccccc2)cc1	-2.1	0.3	-2.5	1.9	0.509*
c1ccc2c(c1)[IH]c1ccccc1-2	·	7.5	·	100.8*	·
COC(=O)C1=C(c2ccc(C(C)=O)cc2)CC2CCC1N2C(=O)NCCOc1ccccc1Cl (centres undefined)	·	·	·	·	0.691
CCN1/C(=C\C=C\C2=[N+](CC)c3ccccc3C2(C)C)C(C)(C)c2ccccc21	35.4*	i	30.5*	·	0.525*	AddAB conf=51.0*;RecBCD counter=23.4*;Bact viability=45.6*
Cc1[nH]c2ccc(OC(F)(F)F)cc2c1CCNCc1ccc(Cl)cc1	·	-9.4	·	1.6	0.502*
Oc1ccc(Cl)c(Cl)c1Cl	0.2	-2.7	-1.1	3.4	0.521*
COC(=O)C1=C(c2cccc(OCc3ccccc3)c2)CC2CCC1N2C(=O)NCc1ccc(C(F)(F)F)cc1 (centres undefined)	·	·	·	·	0.737
CN(C)c1ccc(C=Cc2cc[n+](C)c3ccccc23)cc1	·	·	·	·	0.388*
C[C@@H]1O[C@@H](O[C@H]2C[C@@H](O)[C@]3(CO)[C@H]4[C@H](O)C[C@]5(C)[C@@H](C6COC(=O)C6)CC[C@]5(O)[C@@H]4CC[C@]3(O)C2)[C@H](O)[C@H](O)[C@H]1O (some centres undefined)	98.3*	10.7	95.7*	2.6	·	AddAB conf=-3.4;RecBCD counter=-2.2;Bact viability=-4.1
CCC(C)C(NC(=O)CCCNC(=O)CCC(=O)OC1O[C@H]2OC3(C)CC[C@H]4[C@H](C)CCC(C1C)C24OO3)C(=O)O (some centres undefined)	2.7	5.1	4.5	4.8	·
Nc1cc(Cl)c2nonc2c1[N+](=O)[O-]	5.9	-20.6	7.5	6.8	0.437*
CCCCCCCCC(=O)NCc1ccc(O)c(OC)c1	98.3*	5.3	99.8*	0.5	0.688	AddAB conf=0.2;RecBCD counter=0.3;Bact viability=-3.1
COc1cc2c(c(OC)c1OC)-c1ccc(C(=O)O)cc1C(NC(C)=O)CC2 (centres undefined)	·	·	·	·	0.674
O=[N+]([O-])c1c(Cl)c(Cl)c(Cl)c(Cl)c1Cl	·	-5.2	·	0.7	·
O=C1C=CC(=O)C2C1C1(Cl)C(Cl)=C(Cl)C2(Cl)C1(Cl)Cl (centres undefined)	·	-6.9	·	5.5	0.512*
Cc1cc(O)ccc1Cl	·	·	·	2.1	·
COC(=O)C1=C(c2ccc3ccccc3c2)CC2CCC1N2C(=O)NCCCOC(C)C (centres undefined)	·	·	·	·	0.699
SMILES	AddAB inh	Tat export inh	E coli growth-1	phage Ecoli inh	E coli growth-2	others
COc1cc(CNCCc2ccc3c(c2)OCO3)ccc1O	5.0	-12.2	1.7	4.7	0.664
COc1ccc(N2C(=O)NC(=O)/C(=C\c3ccc([N+](=O)[O-])s3)C2=O)cc1	2.3	-7.0	1.6	2.7	0.474*
COC(=O)C1=C(c2ccc3ccccc3c2)CC2CCC1N2C(=O)NC1CC1 (centres undefined)	·	·	·	·	0.712
C[C@@H]1CC[C@H]2[C@@H](C)C(=O)O[C@@H]3O[C@@]4(C)CC[C@@H]1[C@]32OO4	3.7	6.4	-1.2	2.3	0.446*
COC(=O)C1=C(c2cc3ccccc3o2)CC2CCC1N2C(=O)NCCCOC(C)C (centres undefined)	·	·	·	·	0.666
CN(C)c1ccc(/C=C/c2cc[n+](C)c3ccccc23)cc1	·	-298.6	·	-0.1	·
COC(=O)C1=C(c2cc3ccccc3o2)CC2CCC1N2C(=O)NCc1ccco1 (centres undefined)	·	·	·	·	0.683
COC(=O)C1=C(c2ccc(F)cc2OCc2ccccc2)CC2CCC1N2C(=O)NCc1ccccc1C(F)(F)F (centres undefined)	·	·	·	·	0.724
Oc1c(Cl)c(Cl)c(Cl)c(Cl)c1Cl	13.2*	-1.3	11.3*	12.0*	0.471	AddAB conf=10.3;RecBCD counter=16.6*;Bact viability=9.6
Cc1nn(Cc2ccccc2)c(C)c1C(=O)NCc1ccccc1	2.0	54.6*	0.8	1.3	0.678

Bioassay records (PubChem BioAssay)
